# Results: PubChem BioAssay AID686979 (National Center for Advancing Translational Sciences (NCATS), 2013)
# Screen size: about 420,000 compounds; about 50,000 (12%) were called active. Roughly 26% stayed inconclusive and do not appear here. What follows is part of a selection rich in actives, with near analogues and random picks from the rest. A number with no mark means an inactive call. Calls follow the shape of the dose curve; as a rule, active = well fitted inhibition curve with a large enough effect; inconclusive = small, poorly fitted or top-dose-only effect; inactive = flat fitted curve, though single readings scatter.
# Assay: qHTS for Inhibitors of human tyrosyl-DNA phosphodiesterase 1 (TDP1): qHTS in cells in presence of CPT; also: nearly all actives have a fitted effect of over 55% in size
# Settings: chicken DT40 Tdp1-/-;hTDP1 cells + 20 nM CPT, ATP luminescence, 48 h; series mostly up to 46.2 µM; activity change, negative = growth inhibition: at the top concentration
# How it was run: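 Chicken DT40 Tdp1-/- cells stably complemented with human TDP1 were seeded at 400 cells/well in medium containing 20 nM camptothecin, exposed to pin-transferred compounds, and grown at 37 °C for at least 48 hr. Viability was read as ATP luminescence.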
# % is scaled to controls: 0 for no effect and ±100 for the full control effect; potency is read from the fitted curve at half-maximal effect.
SMILES,"activity change, negative = growth inhibition [%]",Potency
COc1cccc(NC(=O)N2CCN(C(=O)c3nsc4ccccc34)CC2)c1,5.7,
COc1ccc(C(=O)CCc2ccccc2O)c(OC)c1,5.83,
CC(=O)NC12CC3CC(C1)CC(C(=O)N1CCN(S(=O)(=O)c4cccs4)CC1)(C3)C2,-8,
CC1CCN(CCCn2c(SCC(=O)NC3CCCC3)nc3ccccc3c2=O)CC1,8.67,
COc1ccccc1CN1CC2(CCN(S(=O)(=O)c3ccccc3)CC2)C1,-28.8,
CC1O[C@H](OC2C(COC3OC(CO)C(O)[C@H](O)C3O)OC(OC3CC[C@]4(C)C(CC[C@@]5(C)[C@@H]4C=C[C@]46OC[C@@]7(CCC(C)(C)C[C@H]74)C(O)C[C@@]56C)C3(C)C)C(O)C2O)C(O)C(O)C1O (stereo partly specified),-3.08,
CC(=O)OC(COc1ccc(F)cc1)Cn1cnc2ccccc21 (stereo unspecified),-18.6,
N#Cc1c(NC(=O)C2CC(Cl)=CCC2C(=O)O)sc2c1CCCCC2 (stereo unspecified),20.2,
COc1cc(CN2CCNC(=O)C2CC(=O)NCCc2ncccc2C)cc(OC)c1 (stereo unspecified),26.1,
Cc1ccc(S(=O)(=O)c2c[nH]c3ccc(Cl)cc3c2=O)cc1,29.4,
CCNC(=O)CC1C(=O)N(c2ccc(OC)cc2)C(=O)N1CCOC (stereo unspecified),-3.13,
Cc1ccc(NS(=O)(=O)c2c(C)[nH]c(C)c2C(=O)N2CCCCC2)c(C)c1,-27,
CCCCN(CC)C(=S)Nc1ccc2nc3n(c(=O)c2c1)CCCCC3,-21.8,
Cc1ccc(NC(=O)CN2CCc3ccccc3C2)cc1C,-29.3,
Cc1nn(-c2ccccn2)c2c1C(c1ccncc1)C1=C(CC(C)(C)CC1=O)N2 (stereo unspecified),,29.1 µM (active)
CCOc1ccc(N(CC(=O)NCCc2ccc(OC)cc2)S(C)(=O)=O)cc1,8.24,
CC(=O)Nc1ccc(-c2nc3ccccc3o2)cc1,12,
CCN(CC)Cc1cc(C(C)=O)ccc1O,-1.53,
COC(=O)c1ccc(CSc2nc3ccccc3c(=O)n2-c2cccc(OC)c2)o1,,20.6 µM (active)
COc1ccc(S(=O)(=O)NCc2cccn2Cc2cccc(C)c2)cc1,-18.4,
CCOC(=O)CN1C(=O)C(=O)c2cc(C)ccc21,,8.2 µM (active)
Cn1nc(-c2ccccc2)c(CSc2cccc(Cl)c2)c1Cl,,16.4 µM (active)
O=C(c1ccc(F)cc1)N1CCCC(C(=O)N2CCCCC2)C1 (stereo unspecified),-8.79,
CCc1ccnc(NC(=O)Nc2ccc(OCc3ccccc3)cc2)c1,-10.7,
O=C(c1ccc(Cl)c(Cl)c1)N1CCCC1,3.77,
FC(F)(F)c1ccccc1-c1nc(-n2ccnc2)c2ccccc2n1,5.11,

SMILES,"activity change, negative = growth inhibition [%]",Potency
COc1ccc(C(CC(=O)c2ccccc2)S(=O)(=O)c2ccccc2)cc1 (stereo unspecified),,23.1 µM (active)
O=C(c1ccc2c(c1)N(Cc1ccccc1)C(=O)c1ccccc1S2(=O)=O)N1CCCC1,,11.6 µM (active)
O=C(CSc1nnc(N2CCOCC2)n1-c1cccc(F)c1)N1CCN(c2ccccn2)CC1,1.76,
C=C(C)c1cccc(C(C)(C)NC(=O)NCCN(CC)CC)c1,-18.1,
CCCc1c2oc(C(=O)O)cc(=O)c2cc2c(=O)cc(C(=O)O)n(CC)c12,16.1,
COc1ccc2c(c1OC)C(=O)OC2c1c(O)nc(SC)n(-c2ccccc2)c1=O (stereo unspecified),0.164,
CC1CCN(S(=O)(=O)c2nnc(NC(=O)COc3ccccc3F)s2)CC1,-0.652,
COc1cc(-c2cc(C(=O)OCC(=O)Nc3ccc4c(c3)OCO4)c3ccccc3n2)cc(OC)c1OC,-18.6,
O=C(Nc1nnc(CCOCCOCCc2nnc(NC(=O)c3ccco3)s2)s1)c1ccco1,-11.4,
O=c1[nH][nH]c(=O)c2cc(N3CCCC3)ccc12,5.12,
CNC(=O)NC(=O)CSc1nnc(-c2ccc(F)cc2)n1CC1CCCO1 (stereo unspecified),4.38,
COc1cccc(OC)c1C(=O)NC(=S)Nc1ccc(N2CCOCC2)c(Cl)c1,-25.4,
O=C(Nc1cccc(F)c1)c1coc(=O)c(Br)c1,,1.3 µM (active)
CCOC(=O)c1ccc(N2C(=O)CC(Sc3nc(O)c(CC)c(=O)[nH]3)C2=O)cc1 (stereo unspecified),1.86,
CCc1ccccc1NC(=S)Nc1cc(OC)c(NC(=O)C(C)C)cc1OC,-4.59,
COc1cccc(C(=O)NC2(C(F)(F)F)C(=O)Nc3c2c(=O)[nH]c(=O)n3-c2ccc(C)cc2)c1 (stereo unspecified),,25.9 µM (active)
COc1ccc(S(=O)(=O)N2CCCCC2)cc1Br,0.0514,
O=C(c1ccccc1)N1CCN(c2cc(-c3ccccc3)nc3cc(-c4cccc(Cl)c4)nn23)CC1,,23.1 µM (active)
N#CC1(NC(=O)COC(=O)Cc2n[nH]c(=O)c3ccccc23)CCCCC1,-2.98,
COC(=O)C[C@H]1C[C@@H]2c3cc(N(C)C)ccc3O[C@@H]2[C@H](CO)O1,6.29,
O=Cc1cn(Cc2ccccc2)nc1-c1cccnc1,-0.314,
COC(=O)c1ccc(/C=N/NC(=O)C(=O)N2CCCCCC2)cc1,-8.03,
CCCOc1cc(C)c(S(=O)(=O)n2nnc3ccccc32)cc1C,2.86,
CC1CCC(CN2CCN=C2N(C)C)CC1 (stereo unspecified),,8.2 µM (active)
CCOC1CS(=O)(=O)CC1OCC (stereo unspecified),-5.04,
COc1ccc(CN2CCCC(CNC(=O)c3ccc(F)cc3)C2)cc1OC (stereo unspecified),-25.5,

SMILES,"activity change, negative = growth inhibition [%]",Potency
CCOC(=O)c1c(S(=O)(=O)N2CCCC(C(=O)NCc3cccc(C)c3)C2)c(C)n(C)c1C (stereo unspecified),-6.53,
CCn1c(NCCc2ccc(OC)c(OC)c2)nc2c1c(=O)n(C)c(=O)n2C,,9.2 µM (active)
COc1ccc(S(=O)(=O)N(CC(=O)NCc2ccco2)c2ccc(F)cc2)cc1,-11,
COc1ccc(Cl)cc1NC(=O)CN(C)CC(=O)Nc1ccc2c(c1)OCO2,-29.4,
NS(=O)(=O)c1ccc(NC(=O)COC(=O)c2cc3ccccc3oc2=O)cc1,-17.9,
S=c1[nH]nc(-c2ccc(Cl)cc2)n1CC1CCCO1 (stereo unspecified),-28.6,
COc1cccc(-c2nc3nc(C)cc(C)n3c2NC2CCCCC2)c1,,18.4 µM (active)
COc1cc2[nH]c(=S)n(Cc3ccc(F)cc3)c(=O)c2cc1OC,-26.5,
CCC(=O)N1CCc2cc(Br)cc(S(=O)(=O)CCC(=O)NCc3ccccc3OC)c21,-2.41,
COc1ccccc1CNC(=O)C(Cc1ccccc1)NS(=O)(=O)c1ccc2c(c1)oc(=O)n2C (stereo unspecified),,20.6 µM (active)
O=C(Cn1cc(C(=O)C2CC2)c2ccccc21)Nc1ccccc1Cl,-8.18,
CC(C)(C)OC(=O)C[C@@H]1C/C=C\C[C@@H](CC(=O)NCCO)C(=O)N[C@H](Cc2c[nH]c3ccccc23)COC1=O,-1.37,
CCCCSCCCNC(=O)C1CCC(CNS(=O)(=O)c2ccc(NC(C)=O)cc2)CC1 (stereo unspecified),-22.3,
CC(=O)Nc1c(C)nn(-c2ccccc2)c1N1CCC(C(=O)Nc2cc(Cl)ccc2C)CC1,-4.16,
CC(OC(=O)c1ccc2ccccc2n1)C(=O)c1ccccc1 (stereo unspecified),-20.7,
CN(C(=O)COC(=O)c1ccc(Br)o1)c1c(N)n(Cc2ccccc2)c(=O)[nH]c1=O,-5.55,
NNc1nc2c(Cl)cccc2s1,-14,
COc1ccccc1C(=O)NCCn1cc(SCC(=O)NCc2ccco2)c2ccccc21,-19.3,
N#Cc1cccc(Nc2c3c(nc4ccccc24)CCCC3)c1,,18.4 µM (active)
COC(=O)C1=C(Nc2ccc(OC)cc2)C=C(C)C(C(=O)OC)C1c1ccc(C)cc1 (stereo unspecified),,16.4 µM (active)
O=C(CN(C(=O)c1csnn1)c1ccc(Br)cc1)NC1CCCC1,3.35,
COc1ccc(-c2csc(NC(=O)c3ccc(N4C(=O)CCC4=O)cc3)n2)cc1OC,-0.306,
CC(=O)Nc1ccc(NC(=O)CSc2nnnn2-c2ccccc2F)cc1,-24.4,
Cc1cc(-c2ccc(S(=O)(=O)N3CCc4ccccc4C3)s2)on1,-7.71,
CCOC(=O)c1ccc(CS(=O)c2ccc(Cl)cc2)o1 (stereo unspecified),-18.3,
C[C@@H]1CN([C@H](C)CO)C(=O)CCCn2nncc2CO[C@@H]1CN(C)C(=O)OCc1ccccc1,-6.45,

SMILES,"activity change, negative = growth inhibition [%]",Potency
CCOC(=O)c1cc2c(n(-c3ccc(C)cc3)c1=O)CCCC2=O,-0.219,
COC(=O)Cc1ccc(OCC(=O)NC2CCCC2)cc1,0.687,
COc1ccc2oc(=O)c(-c3cn4c(n3)sc3cc(OC)ccc34)cc2c1,-1.91,
CC1CCCCN1S(=O)(=O)c1ccc(S(=O)(=O)N(CC(=O)Nc2ccccc2)Cc2cccs2)cc1 (stereo unspecified),,25.9 µM (active)
Cn1c(C(=O)Nc2cccc(C(F)(F)F)c2)cc2c(=O)n3ccccc3nc21,,14.6 µM (active)
COc1ccc(Cl)cc1NC(=O)c1sc2nc3c(cc2c1N)CN(C)CC3,,23.1 µM (active)
Cc1cc(C)cc(NC(=O)Cn2nc(N3CCN(c4ccccc4)CC3)ccc2=O)c1,-28.9,
CCOC(=O)CSc1nc(N2CCOCC2)c2c(c1C#N)CC(C(C)C)OC2 (stereo unspecified),4.05,
CN(C)C(=O)c1cccc(-c2cnc3sc(NCc4ccc5c(c4)OCO5)nn23)c1,,16.4 µM (active)
C[C@@H]1CN([C@@H](C)CO)C(=O)CCCn2cc(nn2)CO[C@H]1CN(C)S(=O)(=O)c1ccc(-n2cccn2)cc1,-1.95,
CCOC(=O)Cc1cccc(-c2cc(CCCCCCc3ccc(O[C@H]4O[C@H](COC(C)=O)[C@@H](OC(C)=O)[C@H](OC(C)=O)[C@@H]4OC(C)=O)c(-c4cccc(CC(=O)OCC)c4)c3)ccc2O[C@H]2O[C@H](COC(C)=O)[C@@H](OC(C)=O)[C@H](OC(C)=O)[C@@H]2OC(C)=O)c1,-10.5,
CCCCN(C(=O)c1nn(C)c(=O)c2ccccc12)c1c(N)n(CCC)c(=O)[nH]c1=O,1.59,
Cc1ccc(SCCC(=O)OCC(=O)Nc2ncc(Cl)cc2Cl)cc1,-22.8,
Cc1ccc(C(=O)N2CCN(C(=O)N3CCOCC3)CC2)cc1,-0.646,
COc1ccc(-c2csc(N3CCN(Cc4ccc5c(c4)OCO5)CC3)n2)cc1,-5.07,
Cc1cc(OCCN2CCCC2)cc(C(C)C)c1,-26.9,
COc1ccc(-c2cc(C(=O)NC(C(=O)O)C(C)C)c(C)o2)cc1OC (stereo unspecified),6.13,
Cn1nnc2cc(C(=O)NCCC3=CCCCC3)ccc21,-5.42,
Cc1ccc(S(=O)(=O)Oc2ccc(/C=N/NC(=O)c3ccncc3)cc2)cc1,-2.8,
CCOc1cc(/C=C(/C#N)c2ccc(Cl)cc2)cc(Cl)c1OCC(=O)O,-4.71,
CCOC(=O)Nc1ccc(S(=O)(=O)N(C)C(C)C)cc1,-9.23,
O=C(CSc1ccc(-c2ccc(-n3cccn3)cc2)nn1)Nc1ccc([N+](=O)[O-])cc1,3.07,
COC(=O)c1ccc(COc2ccc(/C=N/NC(=O)C(=O)Nc3ccc(OC)cc3)cc2OC)o1,-8.05,
